From PubChem
GIRK2 activator – GIRK2 channel activators by thallium flux. P48051. HEK293 GIRK2/NPY4 cells, thallium flux fluorescence. activation (% efficacy), % for hits at 37.5 µM. 34,000 tested, under 10 active;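 active = primary screen hit, no activity in plain HEK293 cells, and in GIRK2-only cells above 5% efficacy rising with concentration; inactive = the rest, including fluorescent compounds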;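 also: efficacy is normalized control-subtracted fluorescence 15 s after thallium addition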
GluA2 TARP mod – GluA2-stargazin AMPA receptor complex modulation | 40,000 compounds, 3.5% hits | AID 1259245 | O88602+P19491 | calls only at 30 µM | HEK293 GluA2+stargazin, membrane potential dye (FDSS), glutamate EC50; hits were called plate by plate, in both directions;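 active = any of four per-well response measures lying three or more SD from its plate-wide compound average, in either direction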
The depositor's hits bear a star; i = inactive; nt = no result given; + = active, no number. The entries come from a sample that favours hits as a whole.

SMILES	GIRK2 activator	GluA2 TARP mod
O=C(NC(=S)Nc1ccc(S(=O)(=O)NC2CCCCC2)cc1)c1cccs1	nt	+
COC(=O)c1sc2ccccc2c1NC(=O)C1CCCCC1	nt	+
O=C(Nc1ccc(O)cc1)C(=O)Nc1ccc(F)c([N+](=O)[O-])c1	i	+
COCCn1c(SCC(=O)N2CCOCC2)nnc1-c1cn(C)nc1OC	i	i
CCc1nnc(NS(=O)(=O)c2ccc(NC(=O)c3cc(C)ccc3C)cc2)s1	nt	i
Cc1cc(C(=O)N2CCOCC2)nn1CC(=O)NC1CCCCC1	i	i
COc1cccc(-c2cc(CC(=O)N3CCc4ccccc4C3)no2)c1	i	+
O=C(CCCn1c(SCc2cccc([N+](=O)[O-])c2)nc2ccccc2c1=O)N1CCCC1	i	+
O=C(Cn1cnc(-c2cccs2)cc1=O)NCc1ccccc1OC(F)(F)F	i	i
COc1cccc(C(=O)NCCS(=O)(=O)N2CCC3(CC2)OCCO3)c1	nt	+
COc1cccc(-c2cc(CC(=O)NCc3ccco3)no2)c1	i	i
Cc1c(NS(=O)(=O)c2cccc(S(C)(=O)=O)c2)c(=O)n(-c2ccccc2)n1C	i	nt
CN1CCN(C(CNC(=O)c2cnccn2)c2ccc(F)cc2)CC1 (stereo not drawn)	i	i
CC12CCC(C(=O)Nc3ccccc3N3CCOCC3)(CC1=O)C2(C)C (stereo not drawn)	i	i
COc1cccc2sc(NC(=O)c3ccc(S(=O)(=O)C(C)C)cc3)nc12	i	+
Cn1ccnc1N1CCN(CC(=O)Nc2cccc(F)c2)CC1	i	i
COc1ccc(C(=O)Nc2nnc(-c3cc(C)n(C)n3)o2)cc1OC	i	+
COc1ccc(CCS(=O)(=O)Nc2ccc3c(c2)N(C(=O)c2ccco2)CC3)cc1	i	i
COc1ccc(S(=O)(=O)NCCc2ccc(N(C)C)cc2)cc1Cl	nt	+
COc1cccc(NC(=O)c2cccc(N3CCCS3(=O)=O)c2)c1	nt	i
COc1cccc(NC(=O)CSc2nccn(-c3ccc(F)cc3)c2=O)c1	i	i
Cc1cc(NC(=O)CN2C(=O)c3ccccc3C2=O)n(-c2ccccc2)n1	i	i
O=S(=O)(NCCNc1ccc(Nc2ccccn2)nn1)c1ccc(F)cc1	i	i
COCCNC(=O)Cn1nc2c(c1NC(=O)COc1ccc(Cl)cc1)CSC2	i	i
CCN(CC)C(=O)CCCCCn1c(=S)[nH]c2ccccc2c1=O	nt	+
SMILES	GIRK2 activator	GluA2 TARP mod
CCc1ccccc1NC(=O)Cn1nc(SC)c(S(=O)(=O)c2ccc(F)cc2)c1N	nt	i
O=C(CSC1=NC2(CCCC2)N=C1c1ccccc1)Nc1ccc2c(c1)OCCO2	i	i
COc1ccc(-n2nnc3c(N4CCN(C(=O)c5ccco5)CC4)ncnc32)cc1	nt	i
CC(C)S(=O)(=O)c1ccc(C(=O)Nc2sc3c(c2C(N)=O)CCCC3)cc1	i	i
COCCn1c(=S)[nH]c2cc(C(=O)N3CCc4ccccc4C3)ccc2c1=O	i	+
Cc1nc2ccccn2c1C(=O)NCC1CCN(S(=O)(=O)C2CC2)CC1	i	i
CCCc1nnc2c(=O)n(-c3cc(C)cc(C)c3)ccn12	i	+
CN(C)C(CNC(=O)c1cccc([N+](=O)[O-])c1)c1ccco1 (stereo not drawn)	nt	i
O=C(NCC1(c2ccccc2)CCOCC1)c1ccccc1C(F)(F)F	i	i
O=[N+]([O-])c1ccc(S(=O)(=O)NCC2COC3(CCCCC3)O2)cc1 (stereo not drawn)	i	i
CC(=O)N1CCc2c(sc3nc(SCc4ccc([N+](=O)[O-])cc4)n(Cc4ccco4)c(=O)c23)C1	nt	i
Cn1cccc1C(CNS(=O)(=O)Cc1ccc(F)cc1)N1CCCCCC1 (stereo not drawn)	i	i
O=C(NCCC(O)c1cccs1)C1(c2ccc(Cl)cc2)CCCC1 (stereo not drawn)	i	+
Cc1nc(OC(C)C)cc(N2CCN(C(=O)Nc3ccccc3)CC2)n1	i	i
N#Cc1ccc(NC(=O)CSc2ncc(S(=O)(=O)c3cccs3)c(N)n2)cc1	i	+
CCOC(=O)Nc1nc(CC(=O)N2CCN(c3cccc(C)c3)CC2)cs1	i	nt
COc1c(C)cc(S(=O)(=O)NCC(c2ccsc2)N2CCc3ccccc3C2)cc1C (stereo not drawn)	i	i
COc1ccc(S(=O)(=O)CC(=O)Nc2nc3c(Br)cccc3s2)cc1	i	i
O=C(NCc1n[nH]c(=O)c2ccccc12)c1ccc(=O)[nH]c1	i	i
CCOc1ccc(C(=O)Nc2cc3c4c(c2)CCC(=O)N4CCC3)cc1	i	i
COc1ccc2sc(=NC(=O)c3cc(C)no3)n(CCSC)c2c1	i	+
Cn1c(=O)c2cc(C(=O)Nc3ccc(Oc4ccccc4)cc3)sc2n(C)c1=O	i	i
Cc1cc(Nc2ccc(Cl)cc2)nc(-n2cc([N+](=O)[O-])cn2)n1	i	+
O=C(CCN1C(=O)c2ccccc2S1(=O)=O)NCCC1=CCCCC1	i	i
COCCn1nc(-c2ccc3c(c2)OCO3)ccc1=O	i	+
O=C(Nc1ccccc1)c1cccc2nc3ccccc3nc12	nt	+
Cc1cc(C(=O)Nc2nc3ccc(Cl)cc3s2)n(C(C)C)n1	i	nt
COc1ccc(S(=O)(=O)NCC#CCN(C(C)C)C(C)C)cc1OC	nt	i
